The list is not random: actives were taken first. Their share in the collection is about 3.2%.
MsrA inhibitor: inhibits bovine methionine sulfoxide reductase A; 360,000 tested, 0.75% active; purified bovine MsrA, absorbance read-out; inhibition, % at 15.5 µM;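 further: 0% = vehicle wells with enzyme and 100% = reference inhibitor wells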
NadD block: inhibitors of Staphylococcus aureus NadD; purified NadD enzyme, colorimetric absorbance read-out; inhibition, % at 20 µM; 360,000 tested, 0.78% active; in the data active means inhibition above about 26%
rCAG RNA binder: binds r(CAG) RNA repeats. r(CAG) RNA repeat, TO-PRO-1 dye displacement fluorescence. inhibition, % at 3 µM. AID 651821. 370,000 tested, 1.3% active;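 active means inhibition above the plate cutoff, the mean of all test compounds on that plate plus 3 SD, cut at about 35% in these data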;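 further: 0% = DMSO alone and 100% = 100 µM mitoxantrone as full dye displacement; higher means more dye released from RNA so lower well fluorescence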
MsrA act: activators of bovine methionine sulfoxide reductase A; purified bovine MsrA, absorbance read-out; 360,000 tested, 0.3% active; activation, % at 10.6 µM; in the data active means activation above about 7.5%;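 further: 0% = vehicle and 100% = reference activator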
DAGLB inh: blocks human DAGLB lipase activity; AID 504411; inhibition, % at 5.17 µM; 340,000 tested, 0.059% active; HEK293T DAGLB membrane lysate, EnzChek fluorogenic substrate; in the data active means inhibition above about 34%;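 further: 0% = enzyme with vehicle and 100% = wells lacking enzyme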
Pemphigus Ab inh: human desmoglein-3 autoantibody binding inhibition | 310,000 tested, 0.48% active | P32926 | AID 588358 | DSG3-coupled beads, scFv-anti-DSG3-GFP binding, flow cytometry; active compounds read low | binding (percent of control), % at 10 µM;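 active means binding more than 3 SD below its plate's average and above zero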;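 further: hits lower antibody fragment binding to DSG3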
MsrA conf: bovine MsrA inhibition, confirmed | shares compounds with MsrA inhibitor | purified bovine MsrA, absorbance read-out | inhibition, % at 15.5 µM | 2,300 tested, 41% active | AID 651822;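 further: coupled to thioredoxin reductase with NADPH and selenocystamine and DMSO as substrate; 0% = vehicle only and 100% = full effect of reference inhibitor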
An asterisk follows results filed as active. Unless noted, no stated cut-off is given here; in the data, active means inhibition above about 4.5%; inactive means the rest.

For O=C(N/N=C/c1sc(=O)n(-c2ccccc2)c1Cl)c1ccncc1 the results were MsrA inhibitor 7.5*, NadD block 0, rCAG RNA binder -2, MsrA act -1, DAGLB inh -1, Pemphigus Ab inh 96 and MsrA conf 4.8*.
`C=CCNc1sc(C(=O)C2CC2)c(N)c1C#N` gave MsrA inhibitor 6.4*, NadD block 1, rCAG RNA binder -2, MsrA act -8, DAGLB inh -1 and MsrA conf 4.8*.
`O=c1oc2ccccc2c2c1ccc1ccccc12` gave MsrA inhibitor 6.2*, NadD block -3, rCAG RNA binder 7, MsrA act -2, DAGLB inh -6, Pemphigus Ab inh 96 and MsrA conf 5.0*.
For CC(NC(=O)c1ccncc1)c1ccccc1 (stereo unspecified) the results were MsrA inhibitor 0, NadD block -2, rCAG RNA binder 0, MsrA act -7, DAGLB inh 0 and Pemphigus Ab inh 111.
C/C(=N\Nc1ccc(S(N)(=O)=O)cc1[N+](=O)[O-])c1ccco1 was read as MsrA inhibitor 9.2*, NadD block -2, rCAG RNA binder 12, MsrA act -7, DAGLB inh 19, Pemphigus Ab inh 101 and MsrA conf 5.4*.
CC(=O)N(C(C)=O)S(=O)(=O)c1ccc(N=NN2CCCCC2)cc1 was read as MsrA inhibitor 5.0*, NadD block -4, rCAG RNA binder 4, MsrA act -2, DAGLB inh 1, Pemphigus Ab inh 107 and MsrA conf 4.
Screening COc1cc(/C=C2/C(=N)N3N=C(CC(=O)N4CCOCC4)SC3=NC2=O)ccc1OC(C)c1ccccc1 (stereo unspecified) returned MsrA inhibitor -1, NadD block 25, rCAG RNA binder 30, MsrA act -5, DAGLB inh -2 and Pemphigus Ab inh 100.
For C=CCN=C1NC(c2ccc(Cl)cc2)C(C(=O)OC)=C(C)N1C (stereo unspecified) the results were MsrA inhibitor 0 and rCAG RNA binder 5.
Screening COc1cc(C(=O)N/N=C/c2sccc2C)cc(OC)c1OC returned MsrA inhibitor 5.1*, NadD block 0, rCAG RNA binder -3, MsrA act -2, DAGLB inh 1, Pemphigus Ab inh 90 and MsrA conf 4.
`CC1=C(C(=O)N(C(C)C)C(C)C)CC(CC(=O)NCc2cccs2)C(=O)N1Cc1ccc(C(C)(C)C)cc1` (stereo unspecified) gave MsrA inhibitor 1, NadD block 0, rCAG RNA binder 0 and MsrA act -4.
Screening CN(C)c1ccc(/C=N/NC(=O)C(=O)N2CCCCCC2)cc1 returned MsrA inhibitor 4.7*, NadD block -1, rCAG RNA binder -2, MsrA act -4, DAGLB inh 1, Pemphigus Ab inh 100 and MsrA conf 5.9*.
Screening COc1ccc(CN2C(=O)CCC2(C)c2nnnn2-c2ccc3c(c2)OCCO3)cc1 (stereo unspecified) returned MsrA inhibitor 1, NadD block -1, rCAG RNA binder 0 and MsrA act -4.
CCCCCn1nnnc1C1(C)CN(S(C)(=O)=O)CC(=O)N1Cc1ccco1 (stereo unspecified) was read as rCAG RNA binder 2.
COc1cc(OC)c2c(-c3ccccc3)cc(=O)oc2c1C(CC(=O)N1CCOCC1)c1ccc(N(C)C)cc1 (stereo unspecified) was read as MsrA inhibitor 1, NadD block -1, rCAG RNA binder 13, MsrA act -10, DAGLB inh 2 and Pemphigus Ab inh 101.
O=C(CSc1ccccc1)N1CCC(Oc2cccnc2)CC1 was read as rCAG RNA binder 6.
Screening C=CCN(CC#CCN(C)C(=O)c1cccn1C(=O)OC(C)(C)C)Cc1ccc(OC)cc1OC returned rCAG RNA binder -2.
`COc1ccc(-c2[nH]ncc2CN2CCCC2c2nonc2C)c(F)c1` (stereo unspecified) gave MsrA inhibitor 8.4*, NadD block -7, rCAG RNA binder -1, MsrA act 1, DAGLB inh -3, Pemphigus Ab inh 102 and MsrA conf 4.
COc1ccccc1N(C)S(=O)(=O)c1ccc(C(=O)NCCCN2CCCC2=O)cc1 was read as MsrA inhibitor 2, NadD block -2, rCAG RNA binder -2, MsrA act -5, DAGLB inh -2 and Pemphigus Ab inh 101.
Screening Cc1ccccc1NC(=O)c1ccc(C)c(S(=O)(=O)Nc2cccnc2)c1 returned MsrA inhibitor 0, NadD block 0, rCAG RNA binder 2, MsrA act -1, DAGLB inh 2 and Pemphigus Ab inh 103.
For N/C(=N\N=C\c1ccco1)SC1CC(=O)N(c2ccccc2)C1=O (stereo unspecified) the results were MsrA inhibitor 6.8*, NadD block -1, rCAG RNA binder 5, MsrA act -4, DAGLB inh 0, Pemphigus Ab inh 109 and MsrA conf 4.
Screening CC(C)(C)Cc1c(-c2ccc(C#N)cc2)nc2ccc(Cl)cn12 returned MsrA inhibitor 0, NadD block 4, rCAG RNA binder 13, MsrA act -8, DAGLB inh 5 and Pemphigus Ab inh 107.
COc1ccc(Oc2cc(NN3CCCCC3)c([N+](=O)[O-])cc2[N+](=O)[O-])cc1OC was read as MsrA inhibitor 4.9*, NadD block -8, rCAG RNA binder 2, MsrA act -2, DAGLB inh 1, Pemphigus Ab inh 96 and MsrA conf 3.
For O=C(O)c1ccc(/C=C(\c2nc3ccccc3[nH]2)c2nc3ccccc3s2)cc1 the results were MsrA inhibitor 5.4*, NadD block 3, rCAG RNA binder 22, MsrA act -11, DAGLB inh 2, Pemphigus Ab inh 96 and MsrA conf 5.3*.
`COc1cc2c(cc1OC)-c1cc(Nc3ccc4c(c3)OCCO4)nc(=O)n1CC2` gave MsrA inhibitor 5.1*, NadD block 13, rCAG RNA binder 8, MsrA act -5, DAGLB inh -1, Pemphigus Ab inh 112 and MsrA conf 4.
`C[C@@H]1CN([C@H](C)CO)C(=O)c2cc(Br)cnc2O[C@@H]1CN(C)C(=O)C1CCOCC1` gave MsrA inhibitor 0, NadD block -3, rCAG RNA binder 3, MsrA act -4, DAGLB inh 0 and Pemphigus Ab inh 104.
COc1ccccc1NC(=O)Nc1nnc(Cc2ccccc2F)s1 was read as MsrA inhibitor 0, NadD block -7, rCAG RNA binder 7, MsrA act -1, DAGLB inh 1 and Pemphigus Ab inh 101.
Screening CCOc1cc(/C=N/Nc2ncnc(Cl)c2N)ccc1O returned MsrA inhibitor 4.9*, NadD block 1, rCAG RNA binder 1, MsrA act -7, DAGLB inh 4, Pemphigus Ab inh 103 and MsrA conf 6.0*.
`O=C(NCC1CCN(C(=O)C(=O)c2cc3ccccc3o2)CC1)c1ccc2c(c1)OCO2` gave MsrA inhibitor 1 and rCAG RNA binder 6.

Compound activity (PubChem)
